# Only some compounds are listed: those with a hit (about 4% of all), similar ones and a draw of the others.
# PAX8 inh HTS – inhibitors of PAX8 transcriptional activity in RMG-I cells; AID 652154; inhibition, % at 12.6 µM; 360,000 compounds, 1.2% hits; RMG-I TPO-luciferase reporter, SteadyGlo, 24 h;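 active means mean replicate inhibition at least 60% with every replicate also reaching 60%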;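 further: luciferase light reporting Pax8 driven TPO promoter activity; plate controls were median of neutral control wells for no effect and mitoxantrone controls for full effect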
# Mdm2 MdmX PPI – human Mdm2/MdmX binding inhibition. O15151+Q00987. 330,000 compounds, 3% hits. SaOS-2 split-luciferase Mdm2/MdmX complementation, luminescence. inhibition, % at 8 µM;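 active means inhibition of at least 50% at 8 µM in the primary screen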
# CSC inhib – blocks cancer stem cells. cancer stem cell-like cells viability, luminescence. 300,000 compounds, 1.1% hits. inhibition, % at 7.5 µM. AID 2717; in the data active means inhibition above about 75%; tested in HMLE shEcad cells
# Shn3 3UTR inh – Schnurri-3 reporter inhibition in Clone20 osteoblasts; inhibition, % at 12.5 µM; Clone20 osteoblast Shn3 3'UTR firefly luciferase, 24 h; 360,000 compounds, 0.52% hits;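 active means mean inhibition of at least 75% with every replicate also reaching 75%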;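 further: 0% = median of neutral control wells and 100% = pilot-screen positive control compound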
# Beta apoptosis – blocks beta cell apoptosis; protection from apoptosis, % (test concentration not listed); 300,000 compounds, 0.8% hits; AID 435005; INS-1E cytokine-induced death, ATP luminescence, 48 h; percent of positive-control rescue, neutral wells zero;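 active means Every replicate reaches about 75%, or at least half do and their mean reaches it too, limit read from the data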;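 further: 0% = cytokine-treated negative control wells and 100% = positive control rescue; higher means more ATP so stronger rescue from cytokine killing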
# Gli-Sufu block – antagonists of Gli-Sufu signaling; Sufu-KO-LIGHT fibroblasts, Gli luciferase reporter luminescence; AID 588413; inhibition, % at 5 µM; 340,000 compounds, 0.74% hits;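 active means inhibition above about 55%, limit read from the data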;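 further: 0% = DMSO-treated cells and 100% = wells with medium but no cells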
# Starred values were filed as active, the others as inactive; . = no result given; ! = a repeat was not active.
SMILES,PAX8 inh HTS,Mdm2 MdmX PPI,CSC inhib,Shn3 3UTR inh,Beta apoptosis,Gli-Sufu block
O=C(Cc1ccc(Cl)cc1)Nc1ccc2c(c1)C(=O)NC2=O,8.4,18.0,91.3*,13.4,118.5*,0.0
C[C@@H]1CN([C@H](C)CO)C(=O)c2cc(NS(=O)(=O)c3ccc(Cl)cc3)ccc2O[C@@H](C)CCCCO[C@H]1CN(C)Cc1ccc2c(c1)OCO2,89.9*!,.,.,.,.,.
Cc1ccc2nc(-c3ccccn3)c(NC3CCCC3)n2c1,-77.1,29.8,28.6,-7.4,102.3*,16.1
C=CCn1c(COc2ccccc2)nnc1SCC(=O)N/N=C/c1cc(Cl)ccc1O,.,23.7,20.9,19.5,-9.5,1.0
C[C@H](CO)N1C[C@H](C)[C@H](CN(C)S(=O)(=O)c2ccc(Cl)cc2)OCCCC[C@H](C)Oc2ccc(NC(=O)Nc3ccccc3)cc2C1=O,64.9*,.,.,.,.,.
O=C1CC(c2ccccc2)CC(O)=C1C=NCc1ccccc1Cl (stereo not drawn),.,34.9,84.4*,-15.3,13.0,-2.9
COC(=O)[C@@H]1[C@@H](CO)[C@@H]2Cn3c(ccc(-c4ccccc4)c3=O)[C@@H]2N1CC1CCCCC1,37.4,.,.,.,.,.
O=C1/C(=C\c2cccc([N+](=O)[O-])c2O)SC(=S)N1Cc1ccccc1,32.9,.,35.0,-17.6,6.5,37.3
CC(=O)NC(c1ccc(Cl)cc1)c1ccc2cccnc2c1O (stereo not drawn),94.9*,.,.,87.3*,.,79.8*
C[C@H]1CN([C@@H](C)CO)S(=O)(=O)c2ccc(C#Cc3ccncc3)cc2O[C@H]1CN(C)C(=O)Nc1ccc2c(c1)OCO2,64.8*,.,.,.,.,.
C[C@H](CO)N1C[C@H](C)[C@@H](CN(C)C(=O)Nc2ccccc2)Oc2c(NC(=O)C3CC3)cccc2C1=O,8.0,.,.,.,.,.
CCOC(=O)CC(=O)CSc1nc(C)cc(C)c1C#N,7.9,-7.0,-2.7,3.4,.,-17.4
O=C1C2CC=CCC2C(=O)N1c1ccc(NCCc2ccccc2)c([N+](=O)[O-])c1 (stereo not drawn),-0.2,-4.2,80.0*,-28.9,-10.5,-6.1
CCn1c2ccccc2c2cc(/C=N/O)ccc21,-1.1,7.7,-15.2,13.9,-4.3,-13.2
O=C(N[C@H]1C=C[C@@H](CC(=O)N2CCCCC2)O[C@H]1CO)c1ccc2c(c1)OCO2,3.7,.,.,.,.,.
CC1CCCC(NC(=O)COC(=O)c2ccccc2Sc2ccccc2C#N)C1C (stereo not drawn),132.7*,14.8,.,-10.7,1.7,2.5
C=CC[n+]1c(-c2ccc(OC)c(OC)c2)csc1NNC(=O)Nc1ccccc1,.,13.3,.,90.5*,.,46.8
CCOC(=O)c1c(NC(=O)COC(=O)c2cc(OC)c(OC)cc2[N+](=O)[O-])sc(C)c1CC,10.8,18.6,-8.1,10.1,-2.6,3.0
CCCNC(=O)[C@H]1[C@H](CO)[C@H]2Cn3c(ccc(-c4ccccc4)c3=O)[C@H]2N1CC,-11.8,.,.,.,.,.
Cc1ccc(OCC(=O)NNC(=O)C(C)Sc2ncnc3sc(C)c(C)c23)cc1 (stereo not drawn),31.7,8.7,.,-13.0,-7.8,0.1
O=C(NCc1ccccc1)[C@H]1[C@H](CO)[C@H]2Cn3c(cccc3=O)[C@@H]1N2Cc1ccccn1,-0.3,.,.,.,.,.
CCCNC(=O)[C@@H]1[C@@H](CO)[C@@H]2Cn3c(cccc3=O)[C@H]1N2Cc1cc(F)ccc1F,-11.0,.,.,.,.,.
O=[N+]([O-])c1cccnc1N1CCC(c2cc(-c3ccc(Cl)cc3Cl)n[nH]2)CC1,21.0,25.0,106.0*,3.0,1.2,-9.7
Cc1ccc2nc(NC(=O)c3ccc(NS(=O)(=O)c4cccs4)cc3)sc2c1,-16.2,-56.2,104.1*,-3.0,-4.9,-20.8
O=C(C1CCOCC1)N1CC(=O)N2[C@H](C1)[C@H](c1ccc(C#CC3CCCCC3)cc1)[C@@H]2CO,-0.1,.,.,.,.,.
SMILES,PAX8 inh HTS,Mdm2 MdmX PPI,CSC inhib,Shn3 3UTR inh,Beta apoptosis,Gli-Sufu block
CCCNC(=O)C[C@@H]1C[C@H]2c3cc(NC(=O)C4CCOCC4)ccc3O[C@H]2[C@@H](CO)O1,-1.1,.,.,.,.,.
FC(F)(F)c1ccccc1NC(=S)N1CCN(Cc2ccc3c(c2)OCO3)CC1,28.6,-2.8,.,9.3,82.0*,23.0
O=[N+]([O-])c1c(NCCCO)cc(Sc2ccc(Cl)cc2)c2nonc12,-12.2,.,87.7*,94.2*,-0.3,-5.8
O=C1CC[C@@H](O)CCN1CC[C@H](Sc1ccc(Br)cc1)c1ccccc1,-25.0,-7.6,-4.3,-8.2,-1.1,-3.5
CCCN1C[C@H](C)[C@@H](OC)CN(C)C(=O)c2cc(NC(=O)NC3CCCCC3)ccc2OC[C@@H]1C,-4.6,.,.,.,.,.
OC[C@H]1O[C@H](OCCc2ccc(O)cc2)[C@H](O)[C@@H](O)[C@@H]1O,-4.3,-10.9,4.2,3.8,6.2,-14.0
CCS(=O)(=O)N[C@@H]1CC[C@@H](CC(=O)NC2Cc3ccccc3C2)O[C@@H]1CO,13.0,.,.,.,.,.
O=[N+]([O-])c1ccc(/C=N/Nc2nc(-c3ccccc3)c3cc(Br)ccc3n2)o1,-6.0,33.7,-3.8,12.9,-0.3,21.8
COc1cc(/C=C2/C(=O)CNC2=O)ccc1O,-10.7,3.7,-20.6,6.5,3.0,3.0
OC1(c2cccc(C(F)(F)F)c2)CCN(c2ncnc3c2[nH]c2ccc(F)cc23)CC1,.,.,.,89.1*,.,-19.7
O=C1NC(=S)S/C1=C\c1cc2ccccc2nc1N1CCCCC1,13.6,44.7,113.8*,.,19.5,6.2
COc1ccccc1/C=C1\SC(=S)N(CCC(=O)NCCCn2ccnc2)C1=O,-2.3,6.6,99.6*,-7.2,.,-6.3
Cc1cc(C)c2[nH]c(=O)c(CN(Cc3cccs3)C(=S)NCc3ccco3)cc2c1,4.0,9.6,87.7*,19.0,6.7,13.4
CCC[n+]1c(C)sc2c3c(ccc21)CCCC3,.,7.2,8.0,92.1*,14.9,3.7
COc1cccc(CNC(=O)c2cc3c(c(-c4cccc(-c5ccncc5)c4)n2)[C@H](CCO)N([S@@](=O)C(C)(C)C)C3)c1,27.9,.,.,.,.,.
C[C@@H]1CCCCO[C@H](CN(C)C(=O)Nc2ccc(F)cc2)[C@@H](C)CN([C@@H](C)CO)C(=O)c2cc(NC(=O)Nc3ccc(C(F)(F)F)cc3)ccc2O1,95.1*,.,.,.,.,.
COc1ccc(S(=O)(=O)Nc2ccccc2C)cc1,31.5,29.1,20.9,-1.6,1.0,-0.4

# Screening results as filed in PubChem.
